The record followed here is PubChem BioAssay.

The term inhibition denotes the change of the read-out against control, counted positive when it falls.

Experiment [1] has as its system TRPC4 beta (transient receptor potential cation channel C4), mouse. The experiment can be described thus: TRPC4 cation channel opening, retest – cell-based, Fluo4 calcium, HEK293 TRPC4beta/mu-opioid, duplicates, 10 µM, confirmation (AID 2426;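 active = fluorescence ratio normalized to control raised more than 50% in primary screen plus both repeat runs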;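 for activation: percent rise of integrated ratio over buffer wells lacking compound which define 0%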). Particulars: Fluo4 calcium fluorescence, at 10 µM; hits give high values.
Experiment [2] has as its system transient receptor potential cation channel C4 beta (TRPC4), mouse. Put plainly: TRPC4 cation channel opening, second retest – cell-based, second round, Fluo4, HEK293 TRPC4beta/mu-opioid, 1 µM, confirmation (AID 2461;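 active = primary screen active and over 50% activation in each of two duplicate runs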). Particulars: Fluo4 calcium fluorescence, at 1 µM; hits give high values.
For experiment [3], the system named is TRPC4 (transient receptor potential cation channel C4 beta), mouse. The experiment can be described thus: potentiation of DAMGO EC20 TRPC4 response – cell-based, second round, Fluo-4, HEK293 TRPC4beta/mu-opioid, 1 µM, confirmation (AID 2554). Particulars: DAMGO EC20, Fluo-4 calcium flux, at 1 µM; hits give high values.
Experiment [4] has as its system TRPC4 beta (transient receptor potential cation channel C4), mouse. The experiment can be described thus: potentiation of DAMGO EC20 TRPC4 response – cell-based, Fluo-4, HEK293 TRPC4beta/mu-opioid, confirmation (AID 2555;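 active = primary screen hit whose calcium fluorescence ratio, in both repeats, exceeds the weak agonist control mean by 3 SD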). As to conditions: DAMGO EC20, Fluo-4 calcium flux, at 10 µM; hits give high values. (In general: Calcium flux is commonly read through the fluorescence of an indicator in the cells.)

For experiment [5], the target named is Short transient receptor potential channel 4 (Mus musculus) (UniProt Q9QUQ5). Put plainly: blockers of DAMGO-evoked TRPC4 calcium flux – cell-based, Fluo4, HEK293 TRPC4beta/mu-opioid, confirmation (AID 2636;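 active = calcium signal cut by more than 3 SD below the full-agonist control yet still positive, in both repeats and the earlier primary screen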). Particulars: at 10 µM; hits give high values.
The target is the same in experiment [6]. Put plainly: blockers of DAMGO-evoked TRPC4 calcium flux – cell-based, second round, Fluo4, HEK293 TRPC4beta/mu-opioid, 1 µM, confirmation (AID 2637;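 active = calcium signal ratio cut to more than 3 SD under the fully stimulated control mean yet still positive, in both repeats and the primary screen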). Particulars: at 1 µM; hits give high values.
Experiment [7] has the same target. The experiment can be described thus: calcium entry via TRPC4 opening agents – cell-based, HEK293 TRPC4/mu-opioid, Fluo-4 calcium, dose response (AID 434937;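 active = primary screen activator hit with a dose response curve and TRPC4 channel activation at any tested dose; inactive = no activation, no dose response, or not a primary hit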).
Experiment [8] shares this target. Put plainly: potentiation of DAMGO-evoked TRPC4 calcium signal – cell-based, HEK293 TRPC4/mu-opioid, Fluo-4 calcium, EC20 DAMGO, dose response (AID 434941;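 active = earlier screen potentiator hit that boosts the TRPC4 ion channel at some dose, with a dose response; inactive = no potentiation, no dose response, or not a prior hit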;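 note: calcium entry triggered by an EC20 dose of DAMGO at the co-expressed mu-opioid receptor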).
For experiment [9] the target is unchanged. The experiment can be described thus: block of DAMGO-driven TRPC4 calcium entry – cell-based, HEK293 TRPC4/mu-opioid, Fluo-4 calcium, dose response (AID 434942;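 active = primary screen inhibitor hit that blocks the TRPC4 channel at some tested dose, yielding a dose curve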).
The target in experiment [10] is Short transient receptor potential channel 6 (Mus musculus) (UniProt Q61143). Put plainly: TRPC6 blockade by TRPC4 inhibitor hits – cell-based, HEK293, membrane potential dye, duplicate, selectivity assay for TRPC4 inhibitor project, confirmation (AID 434948;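 active = active in primary screen and both duplicates, each dropping signal beyond three positive-control SD with fluorescence still positive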). As to conditions: HEK293 TRPC6, membrane potential dye fluorescence, at 10 µM, stimulated with maximal-effect acetylcholine; hits give high values.

Experiment [11] has the same target. The experiment can be described thus: TRPC6 opening by TRPC4 activator hits – cell-based, HEK293, membrane potential dye, duplicate, selectivity assay for TRPC4 activator project, confirmation (AID 434950;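 active = membrane potential signal rise above negative control mean plus 3 SD in both duplicates, also active in the earlier TRPC4 screen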;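 for activation: 0% = buffer only wells and 100% = acetylcholine maximal-effect wells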). Particulars: HEK293 TRPC6, membrane potential fluorescence, at 10 µM; activation: hits give high values; outcome: activation.
The target is the same in experiment [12]. Put plainly: positive modulators of mouse TRPC6 channel – HEK293 cells, membrane potential dye, duplicate, selectivity assay for TRPC4 potentiator project, confirmation (AID 434952;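 active = compound raising the membrane signal above positive-control mean plus 3 SD in both repeats, and a primary screen hit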). As to conditions: HEK293 TRPC6, membrane potential dye fluorescence, at 10 µM, maximal acetylcholine added after compound; hits give high values.
Experiment [13] concerns the target Short transient receptor potential channel 4 (Mus musculus) (UniProt Q9QUQ5). Put plainly: calcium flux activators in TRPC4/5HT1a cells, counter-screen for TRPC4 activator project, cell-based, second counter screen, HEK293 TRPC4/5HT1a, Fluo-4 (AID 434977;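 active = calcium signal rise above buffer-control mean plus 5 SD in both duplicates, and also a hit in the primary screen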;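 for activation: plate controls were assay buffer for no effect and maximal serotonin response for full effect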). Particulars: Fluo-4 calcium flux, at 10 µM; hits give high values.
Experiment [14] is described as follows: serotonin-gated TRPC4 signal block – cell-based, second counter screen, HEK293 TRPC4/5HT1a, Fluo-4, counter-screen for TRPC4 inhibitor project, confirmation (AID 434978;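 active = primary screen active whose calcium signal fell more than 3 SD beyond the full-serotonin control mean in both duplicate plates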;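 note: serotonin given first at submaximal then at maximal dose after compound preincubation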). Particulars: Fluo-4 calcium flux, at 10 µM, serotonin added to trigger calcium flux; hits give high values. A general note: Counterscreens check selectivity or assay interference.
The test system of experiment [15] is TRPC4 (mouse), co-expressed with 5HT1a in HEK293. Put plainly: enhancement of serotonin-evoked TRPC4 response – cell-based, second counter screen, HEK293 TRPC4/5HT1a, Fluo-4, counter-screen for TRPC4 potentiator project, confirmation (AID 434979;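 active = signal rise over 3 SD above mean of control wells given weak agonist, in both repeats and first screen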). As to conditions: Fluo-4 calcium flux, at 10 µM, serotonin added at its EC20 dose; hits give high values.
Experiment [16] is described as follows: nonspecific calcium rise without TRPC4 – cell-based, HEK293 mu-opioid receptor line, counter-screen for TRPC4 activator project, confirmation (AID 449723;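 active = hit in primary screen, with calcium signal over 5 SD above buffer well mean in both duplicates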;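 note: counter screen cells carry the mu-opioid receptor alone and lack TRPC4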). As to conditions: HEK293 mu-opioid cells, Fluo-4 calcium fluorescence, at 10 µM; hits give high values.
Experiment [17] can be described thus: nonspecific potentiation of DAMGO calcium response – cell-based, HEK293 mu-opioid receptor line, counter-screen for TRPC4 allosteric potentiator project, confirmation (AID 449724;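 active = calcium signal rise more than 3 SD above the low-dose agonist control mean, in both duplicate plates and the primary screen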;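 note: HEK293 cells carrying mu-opioid receptor only with no TRPC4 channel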). Particulars: HEK293 mu-opioid receptor cells, Fluo-4 calcium flux, at 10 µM, compound added before EC20 DAMGO stimulus; hits give high values.

For part of these data: Results with a measured potency or affinity are listed apart. The source made the active and inactive calls.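 Rule for the calls, unless noted: active = primary screen hit whose fluorescence ratio, in both repeats, exceeds the weak agonist control mean by 3 SD; inactive = the rest.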

Short transient receptor potential channel 6 (Mus musculus), sequence (Q61143 whole entry, looked up): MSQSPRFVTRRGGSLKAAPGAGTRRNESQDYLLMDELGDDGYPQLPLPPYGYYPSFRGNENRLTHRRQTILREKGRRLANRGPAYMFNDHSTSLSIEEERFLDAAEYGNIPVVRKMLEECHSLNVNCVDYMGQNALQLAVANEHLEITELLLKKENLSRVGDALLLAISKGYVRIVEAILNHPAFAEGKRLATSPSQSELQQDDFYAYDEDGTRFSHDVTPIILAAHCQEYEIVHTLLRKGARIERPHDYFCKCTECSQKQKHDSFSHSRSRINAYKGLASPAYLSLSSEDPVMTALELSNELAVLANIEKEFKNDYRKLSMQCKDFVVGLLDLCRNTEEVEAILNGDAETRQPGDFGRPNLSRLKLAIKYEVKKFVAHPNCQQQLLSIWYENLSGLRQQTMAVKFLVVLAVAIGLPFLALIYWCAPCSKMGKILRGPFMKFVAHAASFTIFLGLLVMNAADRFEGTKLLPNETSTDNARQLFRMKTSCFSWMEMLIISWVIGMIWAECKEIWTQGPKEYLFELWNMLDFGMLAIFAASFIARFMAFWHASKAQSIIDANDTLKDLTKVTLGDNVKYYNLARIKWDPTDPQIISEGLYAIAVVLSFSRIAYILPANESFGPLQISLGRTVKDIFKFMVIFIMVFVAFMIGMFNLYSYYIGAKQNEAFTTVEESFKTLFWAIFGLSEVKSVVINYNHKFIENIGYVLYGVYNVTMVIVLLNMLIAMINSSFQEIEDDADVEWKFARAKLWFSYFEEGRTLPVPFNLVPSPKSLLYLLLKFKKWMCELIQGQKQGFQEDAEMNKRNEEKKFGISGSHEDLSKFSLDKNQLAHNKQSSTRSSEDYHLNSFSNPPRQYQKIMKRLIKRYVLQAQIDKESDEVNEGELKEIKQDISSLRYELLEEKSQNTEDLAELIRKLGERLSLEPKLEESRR
Short transient receptor potential channel 4 (Mus musculus), sequence (Q9QUQ5 whole entry, looked up): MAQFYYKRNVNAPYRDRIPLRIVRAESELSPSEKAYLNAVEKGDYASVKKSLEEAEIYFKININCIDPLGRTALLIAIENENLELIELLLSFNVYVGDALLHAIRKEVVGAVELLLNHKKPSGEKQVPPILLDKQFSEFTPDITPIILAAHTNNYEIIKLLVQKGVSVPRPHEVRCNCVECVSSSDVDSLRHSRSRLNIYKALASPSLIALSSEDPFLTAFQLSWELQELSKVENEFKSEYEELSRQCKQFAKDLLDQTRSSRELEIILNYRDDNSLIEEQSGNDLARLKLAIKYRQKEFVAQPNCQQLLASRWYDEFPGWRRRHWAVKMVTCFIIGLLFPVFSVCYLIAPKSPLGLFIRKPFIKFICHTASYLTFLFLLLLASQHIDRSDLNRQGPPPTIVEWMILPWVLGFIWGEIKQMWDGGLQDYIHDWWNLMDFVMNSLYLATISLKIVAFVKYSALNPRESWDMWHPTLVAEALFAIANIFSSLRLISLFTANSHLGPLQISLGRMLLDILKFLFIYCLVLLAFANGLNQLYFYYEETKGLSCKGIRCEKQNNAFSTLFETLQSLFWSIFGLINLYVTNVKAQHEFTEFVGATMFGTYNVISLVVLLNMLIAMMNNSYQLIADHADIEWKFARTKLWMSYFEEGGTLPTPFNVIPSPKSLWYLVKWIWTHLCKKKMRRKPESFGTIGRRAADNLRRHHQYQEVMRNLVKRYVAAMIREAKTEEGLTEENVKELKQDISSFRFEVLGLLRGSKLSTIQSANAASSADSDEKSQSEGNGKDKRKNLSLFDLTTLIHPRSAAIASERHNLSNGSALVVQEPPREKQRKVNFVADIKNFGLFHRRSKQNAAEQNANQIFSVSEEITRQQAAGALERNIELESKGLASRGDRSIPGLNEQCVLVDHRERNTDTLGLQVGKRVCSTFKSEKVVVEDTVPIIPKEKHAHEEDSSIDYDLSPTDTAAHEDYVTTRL

`O=C(C1=C[C@H](c2ccc(C(F)(F)F)cc2)C[C@H](OCCCCO)O1)N1CCOCC1`: the result in [1], in experiment [2], in experiment [3], in experiment [4], in experiment [5] and in [6] was inactive. The result in experiment [7], in [8], in [9], in experiment [10], in [12] and in experiment [13] was inactive. The outcome in [14], in experiment [15], in experiment [16] and in experiment [17] was inactive. Also, the activation in [11] was 27.5% (active).
Take `COc1cc(S(=O)(=O)N2CCC(N3CCCCC3)CC2)ccc1-n1cnnn1`: the outcome in experiment [1], in experiment [2], in [5], in [6], in [7] and in experiment [8] was inactive. Also, the result in experiment [9], in [10], in [11], in experiment [12], in [13] and in experiment [14] was inactive. In addition, the result in experiment [16] and in experiment [17] was inactive. The potentiation is 12% (active) in experiment [3], 8% (active) in [4] and 13.4% (active) in experiment [15].
Take `CN(Cc1ccco1)C(=O)Cn1ncc2c([nH]c3ccccc32)c1=O`: the result in experiment [1], in experiment [2], in [3], in [5], in experiment [6] and in experiment [7] was inactive. In addition, the result in [8], in experiment [9], in experiment [10], in experiment [11], in experiment [12] and in experiment [13] was inactive. For the same compound, the outcome in experiment [14], in [16] and in experiment [17] was inactive. In addition, the potentiation in [4] was 10% (active); in experiment [15], 61.1% (active).
For `O=C(c1coc2ccc(O)c(CN3CCOCC3)c12)C1CC1`, the outcome in [1], in experiment [2], in experiment [3], in experiment [4], in [5] and in experiment [6] was inactive. Besides, the result in [7], in experiment [8], in [9], in experiment [10], in experiment [11] and in [12] was inactive. Besides, the result in [13], in experiment [14], in experiment [15], in [16] and in [17] was inactive.
In the case of `C=CCNC(=O)C(=O)NCC1CCCN1S(=O)(=O)c1cccs1` (stereo not given), the outcome in experiment [1], in [2], in experiment [3], in experiment [4], in [5] and in [6] was inactive. In addition, the outcome in experiment [7], in [8], in experiment [9], in [10], in experiment [11] and in [12] was inactive. The outcome in [13], in experiment [14], in experiment [16] and in experiment [17] was inactive. Further, in [15], the potentiation was 11.2% (active).
As to `Cc1ccc(C)n1-c1nnc(N2CCC(C(=O)NCCCN3CC(C)CC(C)C3)CC2)s1` (stereo not given), the activation in experiment [1] was 67% (active); in experiment [13], 20.3% (active). The result in [2], in experiment [3], in experiment [4], in experiment [5], in experiment [6] and in experiment [7] was inactive. Moreover, the result in experiment [8], in experiment [9], in [10], in [11], in experiment [12] and in experiment [14] was inactive. For the same compound, the outcome in experiment [15], in experiment [16] and in experiment [17] was inactive.
Regarding `CC(C)Cn1c(O)c(N=NC(=O)c2cccc(S(=O)(=O)N3CCCCC3)c2)c2ccccc21`, the outcome in [1], in [2], in experiment [3], in experiment [5], in [6] and in experiment [7] was inactive. Moreover, the result in [8], in [9], in experiment [10], in [11], in experiment [12] and in experiment [13] was inactive. Moreover, the outcome in [14], in experiment [15], in experiment [16] and in [17] was inactive. Besides, the potentiation in experiment [4] was 15% (active).
On to `CC(=O)c1cccc(Nc2cc(C)nc3c(C)cc(C)cc23)c1`, for which the result in experiment [1], in experiment [2], in [3], in [4], in experiment [5] and in experiment [6] was inactive. The outcome in [7], in experiment [8], in experiment [9], in [11], in [12] and in [13] was inactive. Moreover, the outcome in experiment [14], in experiment [15], in experiment [16] and in experiment [17] was inactive. Also, in [10], the inhibition was 25.5% (active).
With `COc1cc(/C=C/C(=O)OCC(=O)Nc2c(C)n(C)n(-c3ccccc3)c2=O)ccc1OCC#N`, the result in [1], in experiment [2], in [3], in experiment [4], in [5] and in experiment [6] was inactive. For the same compound, the result in experiment [7], in experiment [8], in experiment [9], in experiment [10], in experiment [12] and in experiment [13] was inactive. Besides, the outcome in experiment [14], in experiment [15], in [16] and in [17] was inactive. Besides, the activation in experiment [11] is 39.5% (active).
Turning to `CCN1CCCC1CNCc1ccc(Cl)cc1Cl` (stereo not given), the outcome in experiment [1], in [2], in experiment [5], in experiment [6], in experiment [7] and in experiment [8] was inactive. For the same compound, the outcome in [9], in [10], in experiment [11], in experiment [12], in [13] and in experiment [14] was inactive. For the same compound, the result in [16] and in experiment [17] was inactive. Further, the potentiation in [3] was 11% (active); in experiment [4], 8% (active); in [15], 12.9% (active).
As for `CC(C)c1ccc(C(C)NCCS(=O)(=O)c2ccc(Br)cc2)cc1` (stereo not given), the result in experiment [1], in experiment [2], in [3], in experiment [4], in experiment [5] and in [6] was inactive. The outcome in [7], in experiment [8], in experiment [9], in experiment [10], in [11] and in experiment [12] was inactive. The result in experiment [13], in experiment [14], in experiment [16] and in [17] was inactive. Moreover, in [15], the potentiation was 21.2% (active).
Consider `CCCCN(C)CCNC(=S)Nc1ccc2nc(N3CCN(CC)CC3)cc(C)c2c1`, for which the result in experiment [1], in experiment [2], in experiment [4], in experiment [5], in experiment [6] and in experiment [7] was inactive. For the same compound, the outcome in [8], in [9], in experiment [10], in [11], in experiment [12] and in experiment [13] was inactive. Further, the outcome in experiment [14], in experiment [16] and in experiment [17] was inactive. Further, the potentiation in experiment [3] was 11% (active); in [15] it was 18% (active).
Turning to `O=C(OCC(=O)N1CCOCC1)c1cccc(S(=O)(=O)N2CCCc3ccccc32)c1`, the outcome in experiment [1], in [2], in experiment [3], in experiment [4], in experiment [5] and in [6] was inactive. The result in experiment [7], in experiment [8], in [9], in [10], in experiment [11] and in [12] was inactive. Also, the result in experiment [13], in experiment [14], in experiment [16] and in experiment [17] was inactive. The potentiation in experiment [15] was 10.2% (active).
For the compound `COc1ccc(CCNC(=O)Cn2cnc3c(cnn3C(C)(C)C)c2=O)cc1OC`, the outcome in experiment [1], in [2], in [3], in experiment [4], in [5] and in [6] was inactive. Also, the result in experiment [7], in [8], in experiment [9], in experiment [10], in experiment [11] and in [12] was inactive. Moreover, the result in experiment [13], in experiment [14], in experiment [16] and in experiment [17] was inactive. In experiment [15], the potentiation is 7.92% (active).
For `O=C(Cc1cn(Cc2cccc(Cl)c2)c2ccccc12)N1CCCC1`, the result in experiment [1], in experiment [2], in experiment [3], in experiment [5], in [6] and in experiment [7] was inactive. For the same compound, the outcome in [8], in experiment [9], in experiment [10], in experiment [11], in [12] and in [13] was inactive. The outcome in [14], in experiment [16] and in experiment [17] was inactive. The figures for the potentiation in experiment [4] and in [15] were 10% (active) and 29.2% (active), respectively.
